# Data reported in publication PMC7862700, “An all-to-all approach to the identification of sequence-specific readers for epigenetic DNA modifications on cytosine”.
# Tests used:
# Test in all cases: DAPPL (digital affinity profiling via proximity ligation, sequencing); 10 mM Tris-HCl pH 7.5, 50 mM NaCl, 1 mM DTT, 4% glycerol, room temperature, 30 min; GST-TFs on glutathione beads, 16-mer random dsDNA library, 0.1% formaldehyde crosslink after washing; high values mean tight binding
# FLI1 = molecular target: T1, FLI1 (Homo sapiens, UniProt Q01543 1-452); settings: protein: recombinant; tags: N-terminal GST; dsDNA, one strand shown
# T1 sequence: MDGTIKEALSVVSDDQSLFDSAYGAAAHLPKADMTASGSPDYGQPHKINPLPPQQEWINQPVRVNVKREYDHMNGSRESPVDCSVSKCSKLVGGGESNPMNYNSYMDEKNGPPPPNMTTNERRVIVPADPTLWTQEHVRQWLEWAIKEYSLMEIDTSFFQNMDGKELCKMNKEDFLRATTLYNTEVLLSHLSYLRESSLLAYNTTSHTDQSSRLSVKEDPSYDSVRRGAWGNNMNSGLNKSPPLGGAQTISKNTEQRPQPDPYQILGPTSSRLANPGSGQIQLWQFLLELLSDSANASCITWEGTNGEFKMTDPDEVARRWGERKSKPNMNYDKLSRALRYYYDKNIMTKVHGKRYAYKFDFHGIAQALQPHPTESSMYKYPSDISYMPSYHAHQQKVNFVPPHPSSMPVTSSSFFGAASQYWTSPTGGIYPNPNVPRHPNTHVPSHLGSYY
# Summary of the method: (§1)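 Human transcription factors fused to GST were expressed in yeast, captured on glutathione beads, given DNA barcodes and pooled with a GST-only negative control. Pools were incubated with 200 nmole of a 16-mer random double-stranded DNA library in Tris/NaCl/DTT/glycerol buffer at room temperature for 30 min. They were then washed, crosslinked with 0.1% formaldehyde, proximity-ligated (BsaI/T4 ligase, 1 h, 37 °C), PCR-amplified and sequenced on an Illumina NextSeq500. Binding signal is each 6-mer's read frequency for a factor divided by its frequency for the GST control.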
# ELK1 = molecular target: T2, ELK1 (Homo sapiens, UniProt P19419 1-428); settings: protein: recombinant; tags: N-terminal GST; dsDNA, one strand shown
# T2 sequence: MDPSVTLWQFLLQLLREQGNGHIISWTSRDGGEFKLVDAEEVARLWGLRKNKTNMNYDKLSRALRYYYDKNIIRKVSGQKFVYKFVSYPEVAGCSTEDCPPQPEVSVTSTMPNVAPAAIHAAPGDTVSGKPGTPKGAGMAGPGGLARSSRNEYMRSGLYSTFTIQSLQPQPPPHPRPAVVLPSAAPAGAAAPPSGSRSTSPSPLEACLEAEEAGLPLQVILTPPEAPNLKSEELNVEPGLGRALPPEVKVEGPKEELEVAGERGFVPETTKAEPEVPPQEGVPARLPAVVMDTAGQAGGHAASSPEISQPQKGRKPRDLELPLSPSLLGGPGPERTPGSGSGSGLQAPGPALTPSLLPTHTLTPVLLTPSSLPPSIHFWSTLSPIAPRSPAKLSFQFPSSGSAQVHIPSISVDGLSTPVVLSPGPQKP
# Summary of the method: as §1
# GABPA = molecular target: T3, GABPA (Homo sapiens, UniProt Q06546 1-454); settings: protein: recombinant; tags: N-terminal GST; dsDNA, one strand shown
# T3 sequence: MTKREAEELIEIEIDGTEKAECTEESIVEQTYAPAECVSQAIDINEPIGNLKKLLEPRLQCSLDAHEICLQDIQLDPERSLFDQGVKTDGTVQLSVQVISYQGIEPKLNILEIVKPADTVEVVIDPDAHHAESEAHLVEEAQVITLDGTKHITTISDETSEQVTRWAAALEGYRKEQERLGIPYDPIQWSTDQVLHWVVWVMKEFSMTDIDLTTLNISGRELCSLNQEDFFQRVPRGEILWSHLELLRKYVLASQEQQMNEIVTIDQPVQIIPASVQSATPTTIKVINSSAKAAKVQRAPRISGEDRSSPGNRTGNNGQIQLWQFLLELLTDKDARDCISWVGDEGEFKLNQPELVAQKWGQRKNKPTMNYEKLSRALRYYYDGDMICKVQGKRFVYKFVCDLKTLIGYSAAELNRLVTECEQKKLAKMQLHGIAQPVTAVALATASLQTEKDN
# Summary of the method: as §1
# ERG = molecular target: T4, ERG (Homo sapiens, UniProt P11308 1-479); settings: protein: recombinant; tags: N-terminal GST; dsDNA, one strand shown
# T4 sequence: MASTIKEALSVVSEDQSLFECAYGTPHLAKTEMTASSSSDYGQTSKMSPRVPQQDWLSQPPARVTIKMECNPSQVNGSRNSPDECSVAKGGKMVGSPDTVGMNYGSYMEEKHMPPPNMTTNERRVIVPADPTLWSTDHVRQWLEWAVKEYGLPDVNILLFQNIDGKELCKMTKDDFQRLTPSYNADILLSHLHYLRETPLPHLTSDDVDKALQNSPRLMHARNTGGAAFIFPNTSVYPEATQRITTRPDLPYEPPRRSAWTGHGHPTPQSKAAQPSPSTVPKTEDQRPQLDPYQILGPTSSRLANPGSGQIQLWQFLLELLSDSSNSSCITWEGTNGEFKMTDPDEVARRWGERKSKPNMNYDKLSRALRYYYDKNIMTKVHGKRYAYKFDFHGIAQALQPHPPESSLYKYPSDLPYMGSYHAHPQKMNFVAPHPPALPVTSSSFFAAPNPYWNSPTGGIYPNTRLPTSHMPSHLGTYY
# Summary of the method: as §1
# ELF1 = ELF1 (Homo sapiens, UniProt P32519 1-619); settings: protein: recombinant; tags: N-terminal GST; dsDNA, one strand shown
# Summary of the method: as §1
# EHF = molecular target: T5, EHF (Homo sapiens, UniProt Q9NZC4 1-300); settings: protein: recombinant; tags: N-terminal GST; dsDNA, one strand shown
# T5 sequence: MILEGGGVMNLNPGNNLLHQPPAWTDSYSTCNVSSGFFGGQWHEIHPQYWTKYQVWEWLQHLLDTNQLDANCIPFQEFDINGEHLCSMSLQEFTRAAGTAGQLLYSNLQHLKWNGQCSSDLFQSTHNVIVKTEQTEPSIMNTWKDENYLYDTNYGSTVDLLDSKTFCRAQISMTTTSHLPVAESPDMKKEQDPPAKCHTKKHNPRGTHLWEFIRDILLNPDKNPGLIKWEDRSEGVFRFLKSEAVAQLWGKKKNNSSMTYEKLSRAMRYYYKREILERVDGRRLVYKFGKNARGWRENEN
# Summary of the method: as §1
# SPI1 = SPI1 (Homo sapiens, UniProt P17947 1-270); settings: protein: recombinant; tags: N-terminal GST; dsDNA, one strand shown
# Summary of the method: as §1
# SPIB = SPIB (Homo sapiens, UniProt Q01892 1-262); settings: protein: recombinant; tags: N-terminal GST; dsDNA, one strand shown
# Summary of the method: as §1
# ELK3 = molecular target: T6, ELK3 (Homo sapiens, UniProt P41970 1-407); settings: protein: recombinant; tags: N-terminal GST; dsDNA, one strand shown
# T6 sequence: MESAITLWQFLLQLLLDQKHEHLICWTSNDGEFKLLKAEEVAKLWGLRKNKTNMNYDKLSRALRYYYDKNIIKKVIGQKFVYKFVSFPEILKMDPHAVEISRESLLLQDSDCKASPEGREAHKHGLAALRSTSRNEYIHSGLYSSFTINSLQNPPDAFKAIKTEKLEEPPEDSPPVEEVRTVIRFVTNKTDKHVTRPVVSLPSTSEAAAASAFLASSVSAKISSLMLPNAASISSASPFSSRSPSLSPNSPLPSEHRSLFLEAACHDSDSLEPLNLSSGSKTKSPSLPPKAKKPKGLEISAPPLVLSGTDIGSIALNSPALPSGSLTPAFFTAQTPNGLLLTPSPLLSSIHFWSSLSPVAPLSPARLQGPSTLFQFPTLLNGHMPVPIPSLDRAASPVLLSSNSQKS
# Summary of the method: as §1
# FEV = molecular target: T7, FEV (Homo sapiens, UniProt Q99581 1-238); settings: protein: recombinant; tags: N-terminal GST; dsDNA, one strand shown
# T7 sequence: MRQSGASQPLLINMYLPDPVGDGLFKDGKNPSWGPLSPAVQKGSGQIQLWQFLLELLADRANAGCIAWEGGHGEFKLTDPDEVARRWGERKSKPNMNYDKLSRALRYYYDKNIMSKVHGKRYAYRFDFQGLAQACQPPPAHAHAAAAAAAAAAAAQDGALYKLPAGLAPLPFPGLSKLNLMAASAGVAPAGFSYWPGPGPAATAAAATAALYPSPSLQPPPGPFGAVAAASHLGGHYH
# Summary of the method: as §1
# ETV5 = ETV5 (Homo sapiens, UniProt P41161 1-510); settings: protein: recombinant; tags: N-terminal GST; dsDNA, one strand shown
# Summary of the method: as §1
# HSF1 = HSF1 (Homo sapiens, UniProt Q00613 1-529); settings: protein: recombinant; tags: N-terminal GST; chain copies: 3; dsDNA, one strand shown
# Summary of the method: as §1
# SPIC = molecular target: T8, SPIC (Homo sapiens, UniProt Q8N5J4 1-248); settings: protein: recombinant; tags: N-terminal GST; dsDNA, one strand shown
# T8 sequence: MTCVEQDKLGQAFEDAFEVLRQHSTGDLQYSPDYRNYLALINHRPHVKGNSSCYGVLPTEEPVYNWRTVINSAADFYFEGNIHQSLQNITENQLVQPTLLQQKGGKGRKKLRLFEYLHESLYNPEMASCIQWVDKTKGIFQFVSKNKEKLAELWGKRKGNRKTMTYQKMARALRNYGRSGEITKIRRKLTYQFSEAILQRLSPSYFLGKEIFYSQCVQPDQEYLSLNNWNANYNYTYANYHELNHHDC
# Summary of the method: as §1
# ELF4 = ELF4 (Homo sapiens, UniProt Q99607 1-663); settings: protein: recombinant; tags: N-terminal GST; dsDNA, one strand shown
# Summary of the method: as §1
# ELK4 = molecular target: T9, ELK4 (Homo sapiens, UniProt P28324-2 1-405); settings: protein: recombinant; tags: N-terminal GST; dsDNA, one strand shown
# T9 sequence: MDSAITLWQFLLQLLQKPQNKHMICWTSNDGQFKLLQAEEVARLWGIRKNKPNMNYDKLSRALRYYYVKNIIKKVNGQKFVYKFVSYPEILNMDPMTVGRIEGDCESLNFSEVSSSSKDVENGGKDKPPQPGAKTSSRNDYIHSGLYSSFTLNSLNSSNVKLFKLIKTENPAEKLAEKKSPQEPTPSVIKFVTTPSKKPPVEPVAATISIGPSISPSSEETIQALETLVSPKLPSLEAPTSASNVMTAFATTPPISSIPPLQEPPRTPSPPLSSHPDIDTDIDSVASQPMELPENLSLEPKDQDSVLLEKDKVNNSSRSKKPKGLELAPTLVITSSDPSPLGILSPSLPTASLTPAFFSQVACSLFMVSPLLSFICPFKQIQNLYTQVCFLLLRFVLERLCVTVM
# Summary of the method: as §1
# ETV2 = molecular target: T10, ETV2 (Homo sapiens, UniProt O00321 1-342); settings: protein: recombinant; tags: N-terminal GST; dsDNA, one strand shown
# T10 sequence: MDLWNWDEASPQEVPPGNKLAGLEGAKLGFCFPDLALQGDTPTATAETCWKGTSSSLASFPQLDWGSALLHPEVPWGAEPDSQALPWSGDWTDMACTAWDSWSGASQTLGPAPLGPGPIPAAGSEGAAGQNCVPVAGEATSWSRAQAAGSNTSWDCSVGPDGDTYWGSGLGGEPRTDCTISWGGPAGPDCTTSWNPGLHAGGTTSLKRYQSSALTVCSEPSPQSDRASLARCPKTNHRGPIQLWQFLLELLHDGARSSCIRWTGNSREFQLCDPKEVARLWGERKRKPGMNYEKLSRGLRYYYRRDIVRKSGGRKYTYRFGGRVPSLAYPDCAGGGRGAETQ
# Summary of the method: as §1
# ELF3 = molecular target: T11, ELF3 (Homo sapiens, UniProt P78545 1-371); settings: protein: recombinant; tags: N-terminal GST; dsDNA, one strand shown
# T11 sequence: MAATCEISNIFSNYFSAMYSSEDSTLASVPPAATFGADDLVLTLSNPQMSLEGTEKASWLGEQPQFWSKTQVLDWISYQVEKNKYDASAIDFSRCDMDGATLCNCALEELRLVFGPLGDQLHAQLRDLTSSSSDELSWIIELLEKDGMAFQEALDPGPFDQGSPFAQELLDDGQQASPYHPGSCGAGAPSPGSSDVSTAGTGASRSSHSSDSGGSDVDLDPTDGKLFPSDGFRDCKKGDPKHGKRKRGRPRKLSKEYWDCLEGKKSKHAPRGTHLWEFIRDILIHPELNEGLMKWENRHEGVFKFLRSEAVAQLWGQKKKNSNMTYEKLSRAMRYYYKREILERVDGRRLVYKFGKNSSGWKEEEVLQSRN
# Summary of the method: as §1
# CRX = CRX (Homo sapiens, UniProt O43186 1-299); settings: protein: recombinant; tags: N-terminal GST; dsDNA, one strand shown
# Summary of the method: as §1
# ETV1 = ETV1 (Homo sapiens, UniProt P50549 1-477); settings: protein: recombinant; tags: N-terminal GST; dsDNA, one strand shown
# Summary of the method: as §1
# Chain of ELF4 (Q99607 whole entry): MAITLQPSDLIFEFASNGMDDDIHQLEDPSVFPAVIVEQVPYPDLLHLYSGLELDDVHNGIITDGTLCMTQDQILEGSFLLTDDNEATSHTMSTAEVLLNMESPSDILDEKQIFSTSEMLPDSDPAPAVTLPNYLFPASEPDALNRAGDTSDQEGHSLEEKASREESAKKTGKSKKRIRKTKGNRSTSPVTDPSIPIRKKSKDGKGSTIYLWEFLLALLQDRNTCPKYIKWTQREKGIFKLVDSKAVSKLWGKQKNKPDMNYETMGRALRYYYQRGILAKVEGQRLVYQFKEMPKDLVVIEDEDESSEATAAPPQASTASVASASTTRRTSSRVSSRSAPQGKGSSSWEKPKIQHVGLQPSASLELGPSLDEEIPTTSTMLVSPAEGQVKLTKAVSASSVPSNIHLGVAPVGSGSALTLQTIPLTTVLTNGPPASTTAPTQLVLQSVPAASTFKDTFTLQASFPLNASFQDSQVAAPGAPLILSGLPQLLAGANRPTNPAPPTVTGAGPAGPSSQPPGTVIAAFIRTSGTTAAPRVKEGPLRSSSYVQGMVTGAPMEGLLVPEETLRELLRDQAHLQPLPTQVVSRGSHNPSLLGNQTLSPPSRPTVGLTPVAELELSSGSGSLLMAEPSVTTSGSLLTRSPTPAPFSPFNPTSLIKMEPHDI
# Chain of ETV5 (P41161 whole entry): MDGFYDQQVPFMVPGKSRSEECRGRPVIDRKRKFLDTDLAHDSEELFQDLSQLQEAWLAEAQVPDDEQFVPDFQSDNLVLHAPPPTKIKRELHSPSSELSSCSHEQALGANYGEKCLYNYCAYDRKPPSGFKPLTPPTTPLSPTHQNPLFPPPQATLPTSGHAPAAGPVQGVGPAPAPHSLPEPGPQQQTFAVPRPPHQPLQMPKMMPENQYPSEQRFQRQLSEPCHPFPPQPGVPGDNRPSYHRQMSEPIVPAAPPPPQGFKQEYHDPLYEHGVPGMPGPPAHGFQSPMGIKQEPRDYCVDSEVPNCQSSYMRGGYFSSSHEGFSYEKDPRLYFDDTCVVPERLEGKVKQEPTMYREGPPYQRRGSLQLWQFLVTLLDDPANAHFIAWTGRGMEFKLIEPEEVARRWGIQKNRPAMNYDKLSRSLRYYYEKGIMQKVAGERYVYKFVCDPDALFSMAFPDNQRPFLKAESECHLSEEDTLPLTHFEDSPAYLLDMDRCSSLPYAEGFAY
# Chain of ETV1 (P50549 whole entry): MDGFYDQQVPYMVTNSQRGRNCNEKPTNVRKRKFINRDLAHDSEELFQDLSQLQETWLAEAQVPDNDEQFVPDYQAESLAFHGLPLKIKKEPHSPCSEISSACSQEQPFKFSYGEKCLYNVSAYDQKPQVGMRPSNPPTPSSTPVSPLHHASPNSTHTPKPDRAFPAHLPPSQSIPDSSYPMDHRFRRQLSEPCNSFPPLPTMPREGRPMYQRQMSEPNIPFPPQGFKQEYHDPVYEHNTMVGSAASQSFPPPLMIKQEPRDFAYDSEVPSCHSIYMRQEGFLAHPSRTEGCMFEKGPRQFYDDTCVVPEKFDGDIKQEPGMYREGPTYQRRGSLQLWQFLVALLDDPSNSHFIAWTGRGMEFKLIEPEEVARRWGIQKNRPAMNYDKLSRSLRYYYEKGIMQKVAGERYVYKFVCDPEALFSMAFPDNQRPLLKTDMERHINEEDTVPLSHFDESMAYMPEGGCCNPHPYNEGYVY
# Chain of SPIB (Q01892 whole entry): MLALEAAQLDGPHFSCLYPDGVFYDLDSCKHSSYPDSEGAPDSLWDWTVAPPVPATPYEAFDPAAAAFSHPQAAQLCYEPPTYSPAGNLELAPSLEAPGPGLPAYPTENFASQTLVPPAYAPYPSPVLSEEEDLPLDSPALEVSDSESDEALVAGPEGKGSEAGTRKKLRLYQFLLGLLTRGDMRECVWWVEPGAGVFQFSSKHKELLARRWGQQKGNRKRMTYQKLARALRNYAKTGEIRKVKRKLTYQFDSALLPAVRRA
# Chain of CRX (O43186 whole entry): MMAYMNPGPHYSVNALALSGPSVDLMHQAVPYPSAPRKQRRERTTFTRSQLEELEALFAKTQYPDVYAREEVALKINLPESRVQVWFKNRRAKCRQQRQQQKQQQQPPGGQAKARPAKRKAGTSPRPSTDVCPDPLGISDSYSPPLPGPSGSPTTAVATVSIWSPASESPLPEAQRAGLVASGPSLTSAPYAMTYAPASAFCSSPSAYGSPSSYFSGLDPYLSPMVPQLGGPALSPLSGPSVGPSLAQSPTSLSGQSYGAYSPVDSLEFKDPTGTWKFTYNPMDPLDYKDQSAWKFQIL
# Chain of HSF1 (Q00613 whole entry): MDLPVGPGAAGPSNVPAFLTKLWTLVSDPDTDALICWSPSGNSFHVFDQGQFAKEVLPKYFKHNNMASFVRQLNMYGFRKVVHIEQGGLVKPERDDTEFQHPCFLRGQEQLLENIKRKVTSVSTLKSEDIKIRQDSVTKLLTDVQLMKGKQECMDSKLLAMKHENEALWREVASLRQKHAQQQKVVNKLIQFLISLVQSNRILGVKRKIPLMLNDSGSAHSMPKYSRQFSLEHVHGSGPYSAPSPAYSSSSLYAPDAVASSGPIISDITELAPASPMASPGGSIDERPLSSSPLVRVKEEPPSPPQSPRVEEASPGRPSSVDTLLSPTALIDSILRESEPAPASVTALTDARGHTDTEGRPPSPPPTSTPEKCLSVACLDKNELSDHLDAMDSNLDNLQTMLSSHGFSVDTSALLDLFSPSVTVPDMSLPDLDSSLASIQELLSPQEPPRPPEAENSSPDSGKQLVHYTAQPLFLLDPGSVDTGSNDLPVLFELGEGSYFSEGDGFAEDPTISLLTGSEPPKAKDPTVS
# Chain of ELF1 (P32519 whole entry): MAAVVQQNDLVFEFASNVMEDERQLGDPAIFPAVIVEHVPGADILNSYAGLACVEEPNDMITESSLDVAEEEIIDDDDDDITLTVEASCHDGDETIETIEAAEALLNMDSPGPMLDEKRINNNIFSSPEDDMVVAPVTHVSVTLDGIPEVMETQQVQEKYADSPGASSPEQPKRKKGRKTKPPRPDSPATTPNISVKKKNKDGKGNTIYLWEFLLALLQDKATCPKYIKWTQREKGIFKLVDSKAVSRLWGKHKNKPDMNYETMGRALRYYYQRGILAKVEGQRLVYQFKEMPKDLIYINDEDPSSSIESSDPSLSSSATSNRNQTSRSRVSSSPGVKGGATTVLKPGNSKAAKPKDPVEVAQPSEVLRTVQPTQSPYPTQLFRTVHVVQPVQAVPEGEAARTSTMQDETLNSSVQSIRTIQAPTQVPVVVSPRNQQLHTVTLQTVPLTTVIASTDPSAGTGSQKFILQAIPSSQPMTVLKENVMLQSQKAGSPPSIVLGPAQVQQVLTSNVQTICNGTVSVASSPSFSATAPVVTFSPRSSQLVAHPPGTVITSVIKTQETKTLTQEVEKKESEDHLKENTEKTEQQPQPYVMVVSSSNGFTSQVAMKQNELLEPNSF
sequence,measurement,setting,value
CCTCAG,binding signal,FLI1,"1.17 fold enrichment (6-mer frequency, TF over GST control)"
same,binding signal,ELK1,"1.23 fold enrichment (6-mer frequency, TF over GST control)"
same,binding signal,GABPA,"1.35 fold enrichment (6-mer frequency, TF over GST control)"
same,binding signal,ERG,"1.21 fold enrichment (6-mer frequency, TF over GST control)"
same,binding signal,ELF1,"1.27 fold enrichment (6-mer frequency, TF over GST control)"
same,binding signal,EHF,"1.17 fold enrichment (6-mer frequency, TF over GST control)"
same,binding signal,SPI1,"1.17 fold enrichment (6-mer frequency, TF over GST control)"
same,binding signal,SPIB,"1.35 fold enrichment (6-mer frequency, TF over GST control)"
same,binding signal,ELK3,"1.24 fold enrichment (6-mer frequency, TF over GST control)"
same,binding signal,FEV,"1.21 fold enrichment (6-mer frequency, TF over GST control)"
same,binding signal,ETV5,"1.12 fold enrichment (6-mer frequency, TF over GST control)"
same,binding signal,HSF1,"1.07 fold enrichment (6-mer frequency, TF over GST control)"
same,binding signal,SPIC,"1.17 fold enrichment (6-mer frequency, TF over GST control)"
same,binding signal,ELF4,"1.3 fold enrichment (6-mer frequency, TF over GST control)"
same,binding signal,ELK4,"1.4 fold enrichment (6-mer frequency, TF over GST control)"
same,binding signal,ETV2,"1.37 fold enrichment (6-mer frequency, TF over GST control)"
same,binding signal,ELF3,"1.35 fold enrichment (6-mer frequency, TF over GST control)"
same,binding signal,CRX,"1.15 fold enrichment (6-mer frequency, TF over GST control)"
same,binding signal,ETV1,"1.13 fold enrichment (6-mer frequency, TF over GST control)"
